Experimental data: PubChem BioAssay (NCATS)
Records with an inconclusive call do not appear. Activity calls are given as the source filed them. Calls come from the whole dose curve; as a rule, active = well fitted inhibition curve with a large enough effect; inconclusive = small, poorly fitted or top-dose-only effect; inactive = flat fitted curve, though single readings scatter.

Tests used:
Assay in all cases: qHTS profiling for inhibitors of Plasmodium falciparum proliferation (AID 504749); note: nearly all actives have a fitted effect of over 60% in size
Details in all cases: P. falciparum in erythrocytes, SYBR Green DNA, 72 h
CP191 = system: CP191
In short: (§1)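 Readout was DNA-dye fluorescence from lysed cultures, ex 485/em 535 nm. Parasitized red cells had grown 72 h with compound; data scaled between 0.29 uM artemisinin and DMSO wells and corrected using vehicle-only plates.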

CP192 = system: CP192
In short: as §1

CP194 = system: CP194
In short: as §1

CP201 = system: CP201
In short: as §1

CP203 = system: CP203
In short: as §1

CP211 = system: CP211
In short: as §1

CP215 = system: CP215
In short: as §1

CP217 = system: CP217
In short: as §1

CP237 = system: CP237
In short: as §1

CP238 = system: CP238
In short: as §1

CP247 = system: CP247
In short: as §1

CP250 = system: CP250
In short: as §1

CP252 = system: CP252
In short: as §1

CP256 = system: CP256
In short: as §1

CP260 = system: CP260
In short: as §1

CP262 = system: CP262
In short: as §1

CP265 = system: CP265
In short: as §1

CP266 = system: CP266
In short: as §1

CP268 = system: CP268
In short: as §1

CP269 = system: CP269
In short: as §1

Measured: Potency
Potency is the fitted concentration of half-maximal effect.

CC[C@]1(O)CC2CN(CCc3c([nH]c4ccccc34)[C@@](C(=O)OC)(c3cc4c(cc3OC)N(C)[C@H]3[C@@](O)(C(=O)OC)[C@H](OC(C)=O)[C@]5(CC)C=CCN6CC[C@]43[C@@H]65)C2)C1 (stereo partly drawn)
active: CP191 2820 nM | CP192 4260 nM | CP194 3010 nM | CP201 4780 nM | CP203 4260 nM | CP211 1510 nM | CP215 2130 nM | CP217 3980 nM | CP237 158 nM | CP238 3160 nM | CP247 355 nM | CP250 3550 nM | CP252 3550 nM | CP256 2510 nM | CP260 158 nM | CP262 1070 nM | CP265 3980 nM | CP266 3790 nM | CP268 6750 nM | CP269 1900 nM

CC(=O)O[C@H]1C(=O)[C@@]2(C)[C@H]([C@H](OC(=O)c3ccccc3)[C@]3(O)C[C@H](OC(=O)[C@H](O)[C@@H](NC(=O)c4ccccc4)c4ccccc4)C(C)=C1C3(C)C)[C@]1(OC(C)=O)CO[C@@H]1C[C@@H]2O
active: CP191 178 nM | CP192 675 nM | CP194 675 nM | CP201 953 nM | CP203 849 nM | CP211 478 nM | CP215 1350 nM | CP217 562 nM | CP237 708 nM | CP238 251 nM | CP247 355 nM | CP250 708 nM | CP252 178 nM | CP256 282 nM | CP260 355 nM | CP262 953 nM | CP265 891 nM | CP269 536 nM
